We go through 52 compounds from ChEMBL document CHEMBL3988442, “University of Dundee, Small-Polar-MMV Screening Library” (2021).

The campaign covered roughly 48,000 compounds. About 13,000 (27%) showed an effect of 50% or more. The list shows a part of the results.

In the assay the test system is Wolbachia pipientis. The assay can be described thus: Anti-Wolbachia Cell-Based Screen. Type of assay: functional. Also on record: scale not given: in the data most compounds retested in dose-response had high values. The following applies: 5 µM.
`c1cc(-c2nnc(C3(c4ccc5c(c4)OCO5)CCOCC3)o2)ccn1`: the “Percent Effect” value is -12.56%.
Regarding `CC(C)NC(=O)Nc1ccc(CS(C)(=O)=O)cc1`, the “Percent Effect” value was determined as 125.1%.
Take `CN1C(=O)CC(N(C)Cc2nc3ccccc3c(=O)[nH]2)C1=O` (configuration not stated): the “Percent Effect” value was -8.963%.
In the case of `CC(C)N1CCO[C@@H]2CN(C(=O)Cc3cccs3)CC[C@@H]2C1.O=C(O)C(F)(F)F` it was 111.3%; in that of `CNC(=O)c1ccc(C(=O)N2CCCC(n3ccnc3)C2)cn1` (configuration not stated), 118%; in that of `CCN(CCNC(=O)C1CCN(C(C)=O)CC1)c1ccccc1C`, -4.01%.
Regarding `COCCN1CCC(CN(Cc2ccncc2)C2CCC2)CC1`, the “Percent Effect” value is 3.665%.
Regarding `Cc1n[nH]c(C)c1C1CCCN1C(=O)NCCSC(C)(C)C` (configuration not stated), the “Percent Effect” value is given as -9.308%.
For `CCC(C)(CC(=O)O)NC(=O)Cc1ccccc1Br` (configuration not stated) the value was 0.3012%; for `CC(C)CC(C#N)NC(=O)c1ccc(Oc2cccnc2)cc1` (configuration not stated), 0.407%.
With `CN(C)c1ncc(-c2cc(C(=O)NCCC#N)n(CC3CC3)c2)cn1.O=C(O)C(F)(F)F`, the “Percent Effect” value is listed as 101.1%.
For `CCn1ncc2c1CCCC2NCC1=Cc2ccccc2OC1` (configuration not stated) the value was -5.815%; for `COc1ccc(C(=O)NCC(c2cccn2C)N2CCCC2)cc1OC` (configuration not stated), 118.2%.
In the case of `Cc1csc(CNC(=O)N(C)Cc2ccc3c(c2)OCCO3)n1` it was -8.149%; in that of `CC(C)CNc1c(NCc2ccco2)c(=O)c1=O`, 131.9%.
In the case of `COCCN1C(=O)CC[C@]12CC[C@@H](NCc1cccnc1OC)CC2.O=C(O)C(F)(F)F.O=C(O)C(F)(F)F` it was -1.329%; in that of `O=C(CCc1ccccn1)NC1CCN(c2cccc(Cl)c2)C1` (configuration not stated), 3.633%.
With `Cc1cn2c(=O)c(-c3ccnc(N[C@@H]4CCOC4)n3)cnc2s1`, the “Percent Effect” value worked out at 101%.
Consider `Cn1c(NCCC(=O)N2CCCC2)c(C#N)c(=O)n(C)c1=O`, for which the “Percent Effect” value was 17.52%.
For `N#Cc1c(F)cccc1N1CCC(NS(=O)(=O)c2cccs2)CC1`, the “Percent Effect” value is -19.03%.
For `CSCCCn1ccnc1-c1cccc(C#N)c1` the value was -12.84%; for `CCOc1cccc(COC(=O)c2cc(Cl)ccn2)n1`, -4.3%.
For the compound `Cc1ccc2c(c1)nc1n2[C@@H](CNC(=O)c2cccnc2)COC1`, the “Percent Effect” value was found to be -3.716%.
In the case of `O=C(O)C(F)(F)F.O=S(=O)(c1cccs1)N1CCCn2cnc(CN3CCCC3)c2C1` it was -2.227%; in that of `O=C(O)C(F)(F)F.c1cncc(CN2Cc3nccn3CC(Cn3cncn3)C2)c1` (configuration not stated), 126.5%.
For `COCCN1C(=O)[C@H]2CC[C@@H]1CN(Cc1nnc(-c3ccccc3)o1)C2`, the “Percent Effect” value is given as 112.1%.
For `Cc1cnn(CC2CCCN2Cc2nc3ccccc3n2C)c1` (configuration not stated) the value was 0.7122%.
In the case of `CCN(C)Cc1cccc(CNC(=O)CSCc2ccccn2)c1` it was 99.73%; in that of `O=C(c1ccnnc1)N1C[C@@H](OCC2CCCC2)[C@H]2OCCC[C@H]21`, -2.599%; in that of `Cc1cc(CN(C)C(=O)c2ccc(C(F)(F)F)nc2)no1`, 4.429%.
For `Cc1nc(C2CCCN(C(=O)c3cnn(C(C)(C)C)c3)C2)no1` (configuration not stated) the value was 1.32%; for `Cc1cc(N2CCN(Cc3ccc(-c4cc[nH]n4)o3)CC2)cc(C)n1`, 1.091%.
Regarding `Cc1nc(CN2CCCC2C(=O)OCc2ccccc2)oc1C` (configuration not stated), the “Percent Effect” value is 2.818%.
For `Cc1nn(C)c(C)c1C1COCCN1C(=O)c1cc(F)ccc1F` (configuration not stated) the value was 96.87%; for `CCN(CC)CCC(=O)NCc1cc2n(n1)CCN(C(=O)N(C)C)C2`, -4.405%; for `CNS(=O)(=O)c1ccc(CN2CCCN(CC(C)C)CC2)cc1`, 8.265%.
In the case of `CC(C)OCCCN1CCCC(c2nc3ccccc3n2C(C)C)C1` (configuration not stated) it was -14.63%; in that of `O=C(CCc1ncc(-c2ccc(F)cc2)o1)NCCN1CCOCC1`, 3.155%.
With `CCCN1CC(NC(=O)Nc2nc(C)n(C(C)C)n2)CC1=O` (configuration not stated), the “Percent Effect” value was determined as -10.65%.
In the case of `CC(NC(=O)NCc1ccc(Cl)s1)c1ccccn1` (configuration not stated) it was 3.359%; in that of `CN(C)S(=O)(=O)N1CCC2(COCc3cnc(-c4ccccc4)nc32)C1` (configuration not stated), 7.187%; in that of `CN(C)C(=O)c1cccc(CCNS(=O)(=O)c2ccccc2)c1`, 19.97%.
For `Cc1cc(CS(=O)(=O)c2ccccc2)no1`, the “Percent Effect” value is on record as -12.79%.
As to `COc1ccc(-c2nnc([C@H]3CCN(CC4CC4)C3)o2)cc1`, the “Percent Effect” value came out at 1.558%.
In the case of `COc1ccc(-c2nccnc2C2CCN(C(C)=O)CC2)cc1` it was -14.84%.
In the case of `COc1c(C2CCCN2C(=O)c2ccoc2)c(C)nn1C` (configuration not stated) it was 3.459%; in that of `Cc1cccc(C(=O)N2CCCCC2c2ccc(CN(C)C)cc2)c1` (configuration not stated), 14.25%; in that of `CSc1ccc(C(=O)N2CC(=O)N(CC3CC3)CC(O)C2)cc1` (configuration not stated), 119.8%.
In the case of `COc1c(CNC2CCC(O)CC2)c(C(C)C)nn1C` (configuration not stated) it was 106.7%; in that of `Cc1ccc(NC(=O)CN2CCOCC2)c(F)c1`, 133.3%; in that of `CC(C)CNC(=O)COc1cccc[n+]1[O-]`, -1.693%.
As for `Cc1cc(CN2CCc3nc(-c4ccncc4)nc(O)c3CC2)c(C)s1`, the “Percent Effect” value was determined as 125%.
